Test results as given in paper PMC7862700, “An all-to-all approach to the identification of sequence-specific readers for epigenetic DNA modifications on cytosine”.

Assays:
Test in all cases: DAPPL (digital affinity profiling via proximity ligation, sequencing); 10 mM Tris-HCl pH 7.5, 50 mM NaCl, 1 mM DTT, 4% glycerol, room temperature, 30 min; GST-TFs on glutathione beads, 16-mer random dsDNA library, 0.1% formaldehyde crosslink after washing; high values mean tight binding
FEV = target: T1, FEV (Homo sapiens, UniProt Q99581 1-238); conditions: protein: recombinant; tags: N-terminal GST; dsDNA, one strand shown
T1 sequence: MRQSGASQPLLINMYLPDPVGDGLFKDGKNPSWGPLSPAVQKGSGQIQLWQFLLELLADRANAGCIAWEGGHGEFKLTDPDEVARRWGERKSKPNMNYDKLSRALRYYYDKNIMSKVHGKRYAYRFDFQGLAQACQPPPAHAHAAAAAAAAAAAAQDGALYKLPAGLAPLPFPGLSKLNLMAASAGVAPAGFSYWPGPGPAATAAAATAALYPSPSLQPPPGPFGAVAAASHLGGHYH
In short: (§1)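 Sequencing on an Illumina NextSeq500 followed washing, crosslinking with 0.1% formaldehyde, proximity ligation (BsaI/T4 ligase, 1 h, 37 °C) and PCR amplification of pools that had been incubated for 30 min at room temperature with 200 nmole of a random double-stranded 16-mer DNA library in Tris/NaCl/DTT/glycerol buffer. Each pool held DNA-barcoded human transcription factors, expressed in yeast as GST fusions and captured on glutathione beads, plus a tag-only sample. Binding signal is a hexamer's read frequency for a factor divided by its frequency in the tag-only sample.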

ETV5 = ETV5 (Homo sapiens, UniProt P41161 1-510); conditions: protein: recombinant; tags: N-terminal GST; dsDNA, one strand shown
In short: as §1

HSF1 = HSF1 (Homo sapiens, UniProt Q00613 1-529); conditions: protein: recombinant; tags: N-terminal GST; chain copies: 3; dsDNA, one strand shown
In short: as §1

SPIC = target: T2, SPIC (Homo sapiens, UniProt Q8N5J4 1-248); conditions: protein: recombinant; tags: N-terminal GST; dsDNA, one strand shown
T2 sequence: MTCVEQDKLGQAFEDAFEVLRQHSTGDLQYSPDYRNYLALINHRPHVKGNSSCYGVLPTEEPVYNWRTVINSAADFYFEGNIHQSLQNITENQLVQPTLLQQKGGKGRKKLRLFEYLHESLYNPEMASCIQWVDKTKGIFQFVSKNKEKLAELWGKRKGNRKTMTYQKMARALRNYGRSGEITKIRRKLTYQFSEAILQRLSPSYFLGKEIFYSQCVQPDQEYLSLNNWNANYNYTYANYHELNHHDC
In short: as §1

ELF4 = ELF4 (Homo sapiens, UniProt Q99607 1-663); conditions: protein: recombinant; tags: N-terminal GST; dsDNA, one strand shown
In short: as §1

ELK4 = target: T3, ELK4 (Homo sapiens, UniProt P28324-2 1-405); conditions: protein: recombinant; tags: N-terminal GST; dsDNA, one strand shown
T3 sequence: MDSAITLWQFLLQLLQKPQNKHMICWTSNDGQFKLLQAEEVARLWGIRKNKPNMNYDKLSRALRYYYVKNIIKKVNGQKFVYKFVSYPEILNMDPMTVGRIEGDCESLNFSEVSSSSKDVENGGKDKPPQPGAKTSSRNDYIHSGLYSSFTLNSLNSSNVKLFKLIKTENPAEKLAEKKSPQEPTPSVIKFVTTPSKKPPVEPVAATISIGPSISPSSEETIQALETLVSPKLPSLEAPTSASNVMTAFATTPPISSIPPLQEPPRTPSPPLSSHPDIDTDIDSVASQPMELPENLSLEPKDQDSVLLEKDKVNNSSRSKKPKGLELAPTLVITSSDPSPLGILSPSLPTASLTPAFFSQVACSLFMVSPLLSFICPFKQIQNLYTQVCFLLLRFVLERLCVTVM
In short: as §1

ETV2 = target: T4, ETV2 (Homo sapiens, UniProt O00321 1-342); conditions: protein: recombinant; tags: N-terminal GST; dsDNA, one strand shown
T4 sequence: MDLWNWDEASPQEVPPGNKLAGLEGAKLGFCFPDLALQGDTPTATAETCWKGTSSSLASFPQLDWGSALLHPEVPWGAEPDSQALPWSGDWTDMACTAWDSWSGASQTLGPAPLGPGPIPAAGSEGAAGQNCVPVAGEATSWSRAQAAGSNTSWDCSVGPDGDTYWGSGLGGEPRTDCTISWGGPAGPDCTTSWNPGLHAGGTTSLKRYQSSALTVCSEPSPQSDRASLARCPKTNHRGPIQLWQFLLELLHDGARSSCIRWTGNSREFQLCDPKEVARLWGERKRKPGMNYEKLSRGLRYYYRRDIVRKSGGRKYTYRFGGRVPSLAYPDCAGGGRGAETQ
In short: as §1

ELF3 = target: T5, ELF3 (Homo sapiens, UniProt P78545 1-371); conditions: protein: recombinant; tags: N-terminal GST; dsDNA, one strand shown
T5 sequence: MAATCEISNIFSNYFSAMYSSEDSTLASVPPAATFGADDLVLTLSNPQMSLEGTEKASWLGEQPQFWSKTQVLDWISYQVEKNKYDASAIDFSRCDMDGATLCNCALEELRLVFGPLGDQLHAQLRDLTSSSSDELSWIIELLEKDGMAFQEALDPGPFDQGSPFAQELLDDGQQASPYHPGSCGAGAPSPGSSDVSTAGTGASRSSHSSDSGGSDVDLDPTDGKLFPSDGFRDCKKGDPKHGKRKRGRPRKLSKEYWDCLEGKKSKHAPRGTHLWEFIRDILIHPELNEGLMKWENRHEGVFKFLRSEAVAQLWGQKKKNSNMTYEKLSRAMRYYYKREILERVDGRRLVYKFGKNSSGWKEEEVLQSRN
In short: as §1

CRX = CRX (Homo sapiens, UniProt O43186 1-299); conditions: protein: recombinant; tags: N-terminal GST; dsDNA, one strand shown
In short: as §1

ETV1 = ETV1 (Homo sapiens, UniProt P50549 1-477); conditions: protein: recombinant; tags: N-terminal GST; dsDNA, one strand shown
In short: as §1

ERF = target: T6, ERF (Homo sapiens, UniProt P50548 1-548); conditions: protein: recombinant; tags: N-terminal GST; dsDNA, one strand shown
T6 sequence: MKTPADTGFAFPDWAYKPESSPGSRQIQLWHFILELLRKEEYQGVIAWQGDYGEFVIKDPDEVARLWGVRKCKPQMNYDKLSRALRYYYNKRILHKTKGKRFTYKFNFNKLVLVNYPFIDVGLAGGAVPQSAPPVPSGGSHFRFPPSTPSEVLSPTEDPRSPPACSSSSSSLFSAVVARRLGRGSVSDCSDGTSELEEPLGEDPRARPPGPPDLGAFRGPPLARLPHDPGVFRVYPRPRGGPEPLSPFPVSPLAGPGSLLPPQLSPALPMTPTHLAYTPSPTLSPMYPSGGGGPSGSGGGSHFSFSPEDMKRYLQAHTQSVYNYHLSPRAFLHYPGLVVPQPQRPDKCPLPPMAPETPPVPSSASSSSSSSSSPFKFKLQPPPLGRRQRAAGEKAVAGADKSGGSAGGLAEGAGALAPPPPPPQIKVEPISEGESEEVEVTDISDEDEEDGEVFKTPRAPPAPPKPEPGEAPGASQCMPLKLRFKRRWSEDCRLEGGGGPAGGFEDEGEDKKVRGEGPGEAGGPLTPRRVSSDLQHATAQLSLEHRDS
In short: as §1

ETV3L = target: T7, ETV3L (Homo sapiens, UniProt Q6ZN32 1-361); conditions: protein: recombinant; tags: N-terminal GST; dsDNA, one strand shown
T7 sequence: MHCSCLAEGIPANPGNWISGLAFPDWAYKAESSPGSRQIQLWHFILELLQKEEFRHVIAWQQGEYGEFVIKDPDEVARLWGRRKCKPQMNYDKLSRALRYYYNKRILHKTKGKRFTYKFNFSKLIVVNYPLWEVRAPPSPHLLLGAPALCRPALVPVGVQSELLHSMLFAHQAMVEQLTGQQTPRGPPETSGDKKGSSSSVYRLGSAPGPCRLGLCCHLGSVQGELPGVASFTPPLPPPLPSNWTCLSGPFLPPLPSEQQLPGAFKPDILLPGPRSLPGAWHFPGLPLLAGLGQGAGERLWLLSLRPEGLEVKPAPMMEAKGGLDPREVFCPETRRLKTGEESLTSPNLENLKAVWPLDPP
In short: as §1

ETS2 = target: T8, ETS2 (Homo sapiens, UniProt P15036 1-469); conditions: protein: recombinant; tags: N-terminal GST; dsDNA, one strand shown
T8 sequence: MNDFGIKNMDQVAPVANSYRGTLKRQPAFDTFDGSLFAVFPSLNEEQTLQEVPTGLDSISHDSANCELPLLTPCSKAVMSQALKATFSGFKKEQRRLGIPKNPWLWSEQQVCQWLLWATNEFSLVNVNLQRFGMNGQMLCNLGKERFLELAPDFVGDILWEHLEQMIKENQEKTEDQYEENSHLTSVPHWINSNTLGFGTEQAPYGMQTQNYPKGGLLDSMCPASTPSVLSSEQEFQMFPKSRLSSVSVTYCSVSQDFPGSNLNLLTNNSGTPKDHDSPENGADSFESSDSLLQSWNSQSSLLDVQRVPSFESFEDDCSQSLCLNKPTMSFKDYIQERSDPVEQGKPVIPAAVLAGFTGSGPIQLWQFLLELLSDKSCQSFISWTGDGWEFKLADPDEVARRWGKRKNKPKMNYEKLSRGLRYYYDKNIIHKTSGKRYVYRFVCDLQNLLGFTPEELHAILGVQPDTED
In short: as §1

SPDEF = target: T9, SPDEF (Homo sapiens, UniProt O95238 1-335); conditions: protein: recombinant; tags: N-terminal GST; dsDNA, one strand shown
T9 sequence: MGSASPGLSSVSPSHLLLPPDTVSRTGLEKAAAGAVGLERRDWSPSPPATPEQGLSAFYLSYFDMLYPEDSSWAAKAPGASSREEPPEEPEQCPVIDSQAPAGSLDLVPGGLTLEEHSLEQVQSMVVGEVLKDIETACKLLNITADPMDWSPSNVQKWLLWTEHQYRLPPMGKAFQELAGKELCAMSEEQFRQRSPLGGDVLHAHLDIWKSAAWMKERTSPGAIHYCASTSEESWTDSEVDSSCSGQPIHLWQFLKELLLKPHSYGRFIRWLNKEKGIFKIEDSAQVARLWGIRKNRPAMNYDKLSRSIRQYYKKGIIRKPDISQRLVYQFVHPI
In short: as §1

ETV7 = target: T10, ETV7 (Homo sapiens, UniProt Q9Y603 1-341); conditions: protein: recombinant; tags: N-terminal GST; dsDNA, one strand shown
T10 sequence: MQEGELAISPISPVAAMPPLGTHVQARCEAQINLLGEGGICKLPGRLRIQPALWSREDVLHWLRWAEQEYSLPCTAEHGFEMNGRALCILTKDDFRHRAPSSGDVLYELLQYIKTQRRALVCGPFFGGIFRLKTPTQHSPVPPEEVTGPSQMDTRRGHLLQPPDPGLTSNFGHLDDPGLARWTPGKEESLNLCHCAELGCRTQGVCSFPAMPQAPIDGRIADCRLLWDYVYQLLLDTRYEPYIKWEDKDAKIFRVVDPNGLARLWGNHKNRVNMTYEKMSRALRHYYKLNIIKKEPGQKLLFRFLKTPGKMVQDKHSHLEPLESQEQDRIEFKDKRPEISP
In short: as §1

ELF5 = target: T11, ELF5 (Homo sapiens, UniProt Q9UKW6-2 1-255); conditions: protein: recombinant; tags: N-terminal GST; dsDNA, one strand shown
T11 sequence: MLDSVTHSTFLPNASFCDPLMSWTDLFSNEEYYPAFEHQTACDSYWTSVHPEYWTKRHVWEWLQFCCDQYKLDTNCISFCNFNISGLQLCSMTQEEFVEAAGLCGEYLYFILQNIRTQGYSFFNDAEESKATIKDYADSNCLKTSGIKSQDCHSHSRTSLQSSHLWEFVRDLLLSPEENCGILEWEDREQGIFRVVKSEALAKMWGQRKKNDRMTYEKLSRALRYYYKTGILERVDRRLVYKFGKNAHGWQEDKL
In short: as §1

ETV3 = target: T12, ETV3 (Homo sapiens, UniProt P41162-2 1-143); conditions: protein: recombinant; tags: N-terminal GST; dsDNA, one strand shown
T12 sequence: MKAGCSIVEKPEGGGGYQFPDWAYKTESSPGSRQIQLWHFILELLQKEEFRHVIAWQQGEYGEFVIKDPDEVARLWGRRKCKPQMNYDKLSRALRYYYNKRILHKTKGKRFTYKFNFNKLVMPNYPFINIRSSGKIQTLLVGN
In short: as §1

ETV6 = ETV6 (Homo sapiens, UniProt P41212 1-452); conditions: protein: recombinant; tags: N-terminal GST; dsDNA, one strand shown
In short: as §1

Chain of ELF4 (Q99607 whole entry): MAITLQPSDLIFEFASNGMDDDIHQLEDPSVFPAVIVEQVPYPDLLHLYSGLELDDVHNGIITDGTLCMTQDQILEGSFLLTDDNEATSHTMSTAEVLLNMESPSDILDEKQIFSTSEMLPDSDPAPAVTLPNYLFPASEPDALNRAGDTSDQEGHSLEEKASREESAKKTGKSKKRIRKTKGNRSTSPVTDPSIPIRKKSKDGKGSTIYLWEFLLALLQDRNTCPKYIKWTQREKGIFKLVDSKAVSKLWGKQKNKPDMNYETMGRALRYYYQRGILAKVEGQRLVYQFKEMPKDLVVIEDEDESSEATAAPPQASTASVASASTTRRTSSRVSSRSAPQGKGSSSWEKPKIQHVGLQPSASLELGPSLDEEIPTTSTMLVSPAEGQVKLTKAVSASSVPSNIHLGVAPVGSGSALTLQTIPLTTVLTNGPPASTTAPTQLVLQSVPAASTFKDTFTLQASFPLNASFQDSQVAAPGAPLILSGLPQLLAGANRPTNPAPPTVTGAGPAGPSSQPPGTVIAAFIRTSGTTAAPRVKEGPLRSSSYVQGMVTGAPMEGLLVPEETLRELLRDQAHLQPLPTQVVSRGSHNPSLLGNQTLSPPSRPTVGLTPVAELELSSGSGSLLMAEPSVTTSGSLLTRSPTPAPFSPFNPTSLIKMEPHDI
Chain of CRX (O43186 whole entry): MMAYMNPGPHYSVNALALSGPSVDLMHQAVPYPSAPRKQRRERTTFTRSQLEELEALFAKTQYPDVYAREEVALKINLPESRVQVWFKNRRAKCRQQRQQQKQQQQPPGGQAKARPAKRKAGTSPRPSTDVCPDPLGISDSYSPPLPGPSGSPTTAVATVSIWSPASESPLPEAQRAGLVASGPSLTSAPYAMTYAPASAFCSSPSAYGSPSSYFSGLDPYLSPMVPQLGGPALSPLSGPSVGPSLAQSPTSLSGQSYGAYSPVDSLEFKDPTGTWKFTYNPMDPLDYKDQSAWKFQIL
Chain of ETV1 (P50549 whole entry): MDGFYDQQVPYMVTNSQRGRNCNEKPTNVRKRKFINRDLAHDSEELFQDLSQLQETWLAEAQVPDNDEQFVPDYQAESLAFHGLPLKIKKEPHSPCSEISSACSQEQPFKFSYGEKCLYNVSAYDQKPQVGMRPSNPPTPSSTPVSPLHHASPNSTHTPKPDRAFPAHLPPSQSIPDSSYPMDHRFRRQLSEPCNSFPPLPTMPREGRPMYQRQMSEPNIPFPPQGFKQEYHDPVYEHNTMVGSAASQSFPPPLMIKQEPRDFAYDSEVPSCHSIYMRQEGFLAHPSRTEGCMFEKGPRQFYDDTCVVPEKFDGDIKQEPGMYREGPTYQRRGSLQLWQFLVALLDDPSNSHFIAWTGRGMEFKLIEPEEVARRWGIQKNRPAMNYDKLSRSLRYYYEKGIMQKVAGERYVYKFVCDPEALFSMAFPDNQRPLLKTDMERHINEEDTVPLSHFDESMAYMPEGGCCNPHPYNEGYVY
Chain of ETV5 (P41161 whole entry): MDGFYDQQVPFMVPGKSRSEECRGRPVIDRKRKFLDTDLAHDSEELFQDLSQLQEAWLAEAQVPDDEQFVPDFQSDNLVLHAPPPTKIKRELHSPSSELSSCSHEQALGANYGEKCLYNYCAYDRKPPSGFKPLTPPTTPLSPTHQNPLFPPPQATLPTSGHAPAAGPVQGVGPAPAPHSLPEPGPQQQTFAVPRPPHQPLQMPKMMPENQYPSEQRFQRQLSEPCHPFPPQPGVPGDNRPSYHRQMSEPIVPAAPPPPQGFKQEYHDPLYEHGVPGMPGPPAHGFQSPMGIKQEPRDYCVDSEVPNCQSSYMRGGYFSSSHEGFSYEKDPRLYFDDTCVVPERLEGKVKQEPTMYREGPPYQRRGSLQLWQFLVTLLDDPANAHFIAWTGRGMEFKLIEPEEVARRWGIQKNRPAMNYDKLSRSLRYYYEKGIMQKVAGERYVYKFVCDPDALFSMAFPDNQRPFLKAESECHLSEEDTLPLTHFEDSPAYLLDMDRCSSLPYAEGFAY
Chain of ETV6 (P41212 whole entry): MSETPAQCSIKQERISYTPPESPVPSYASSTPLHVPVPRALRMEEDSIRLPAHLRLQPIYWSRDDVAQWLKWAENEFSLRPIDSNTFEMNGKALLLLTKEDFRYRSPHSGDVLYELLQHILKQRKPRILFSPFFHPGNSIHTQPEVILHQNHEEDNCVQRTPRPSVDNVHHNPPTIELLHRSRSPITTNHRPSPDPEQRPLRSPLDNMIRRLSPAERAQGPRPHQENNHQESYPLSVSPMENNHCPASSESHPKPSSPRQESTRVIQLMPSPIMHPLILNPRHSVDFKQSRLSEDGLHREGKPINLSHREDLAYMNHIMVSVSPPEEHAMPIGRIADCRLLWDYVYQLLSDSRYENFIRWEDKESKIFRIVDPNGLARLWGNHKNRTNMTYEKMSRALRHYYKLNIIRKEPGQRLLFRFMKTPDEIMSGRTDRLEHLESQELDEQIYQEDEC
Chain of HSF1 (Q00613 whole entry): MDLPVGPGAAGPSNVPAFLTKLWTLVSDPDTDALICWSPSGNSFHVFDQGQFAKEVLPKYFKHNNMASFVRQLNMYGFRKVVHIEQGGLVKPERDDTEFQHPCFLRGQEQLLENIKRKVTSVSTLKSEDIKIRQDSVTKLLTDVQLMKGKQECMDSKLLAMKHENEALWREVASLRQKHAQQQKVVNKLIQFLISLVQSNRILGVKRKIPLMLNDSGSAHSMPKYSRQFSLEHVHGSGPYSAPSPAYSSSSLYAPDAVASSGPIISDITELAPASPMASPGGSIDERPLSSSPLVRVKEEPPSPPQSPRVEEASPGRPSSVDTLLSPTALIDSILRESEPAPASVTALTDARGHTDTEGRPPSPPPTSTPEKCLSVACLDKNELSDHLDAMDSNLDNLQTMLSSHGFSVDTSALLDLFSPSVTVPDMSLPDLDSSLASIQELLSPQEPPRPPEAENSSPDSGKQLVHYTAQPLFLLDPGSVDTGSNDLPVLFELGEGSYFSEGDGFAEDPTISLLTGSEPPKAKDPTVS

With CTTTCT the binding signal (FEV) was 1.47 fold enrichment (6-mer frequency, TF over GST control), the binding signal (ETV5) was 1.52 fold enrichment (6-mer frequency, TF over GST control) and the binding signal (HSF1) was 2.74 fold enrichment (6-mer frequency, TF over GST control). The binding signal (SPIC) was 1.67 fold enrichment (6-mer frequency, TF over GST control), the binding signal (ELF4) was 1.48 fold enrichment (6-mer frequency, TF over GST control) and the binding signal (ELK4) was 1.54 fold enrichment (6-mer frequency, TF over GST control). The binding signal (ETV2) was 1.65 fold enrichment (6-mer frequency, TF over GST control), the binding signal (ELF3) was 1.73 fold enrichment (6-mer frequency, TF over GST control) and the binding signal (CRX) was 1.76 fold enrichment (6-mer frequency, TF over GST control). The binding signal (ETV1) was 1.56 fold enrichment (6-mer frequency, TF over GST control), the binding signal (ERF) was 1.63 fold enrichment (6-mer frequency, TF over GST control) and the binding signal (ETV3L) was 1.5 fold enrichment (6-mer frequency, TF over GST control). For the same sequence, the binding signal (ETS2) was 1.55 fold enrichment (6-mer frequency, TF over GST control), the binding signal (SPDEF) was 1.44 fold enrichment (6-mer frequency, TF over GST control) and the binding signal (ETV7) was 1.46 fold enrichment (6-mer frequency, TF over GST control). For the same sequence, the binding signal (ELF5) was 1.5 fold enrichment (6-mer frequency, TF over GST control), the binding signal (ETV3) was 1.52 fold enrichment (6-mer frequency, TF over GST control) and the binding signal (ETV6) was 1.52 fold enrichment (6-mer frequency, TF over GST control).
